For one assay, the target named is CD86. Description: pooled miR-30 sensor sort-seq; sequence = guide strand. To be noted: shRNA.
In turn, TACTATTTCAGGTTGACTGAAG returned a sensor-assay potency score (higher = more potent) of -0.445.
Still for that read-out and setting: as for ATTATCTTGAGATTTCTGCATA, the figure is -0.445; as for ATTGAAATAAGCTTGAATCTTC, 0.247; as for AAGATGGTCATATTGCTCGTAA, -0.638.
Still for that read-out and setting: as for TATACTTGGAATGAACACTGTC, the figure is 1.09; as for TATTGCTCGTAACATCAGGGAA, -0.935.
For the sequence TTTATGTACACATTTTCTGTTA, the sensor-assay potency score (higher = more potent) is -0.664.
Same read-out and setting: as for TAACTGTTGGAAGTACAGCTGT, the figure is -0.0777; as for TGATACATTGATACAAGCCCTT, -0.31.
Same read-out and setting: the figure for TTTTCTCTTTTCTTGGTCTGTT is -0.104; for TCTTGGTCTGTTCACTCTCTTC it is -1.55.
On the same count and under the same terms, as for TAACCGTGTATAGATGAGCAGG, the figure is -0.921.

The target of the next assay is CD8B. The description is as above. As to conditions: shRNA.
Regarding TTATTTGTACAACTAAGACATT, the sensor-assay potency score (higher = more potent) is -1.21.
Same read-out and setting: the figure for AACACAGCTATCTTCTCCTGTT is -0.341; for TTGGTTTGCACCTTTATGTATG it is -1.15; for TATTTGTACAACTAAGACATTT it is -1.4.
Still for that read-out and setting: as for TATCTTCTCCTGTTCCACCTCT, the figure is 0.0744.
The same measure, in the same setting: as for TGTACAACTAAGACATTTGTAT, the figure is 0.113; as for TTCTCCAGTGGATGTAATCTTA, -0.513; as for TAATCTTAGTTGTTTCATGAAA, -1.22.
In turn, AAACACAGCTATCTTCTCCTGT showed a sensor-assay potency score (higher = more potent) of 0.733.
On the same count and under the same terms, the figure for TTGCATCCCGAAACACAGCTAT is -0.634.
Same read-out and setting: as for TACTGAGGGAGATTTTAGCCTC, the figure is -0.613.
Still for that read-out and setting: the figure for TATTGCTGTAGTATCCATGCAG is 0.681; for TTTTTCCACATCGTGCTCGTTA it is -0.473; for TACATTTGGTTCCACAAGGGGG it is -0.791.
TTGAGGGTGGACTTCTTGGTGG displayed a sensor-assay potency score (higher = more potent) of -0.918.
Same read-out and setting: the figure for AAGGAAATCAACCACACTCAGC is -1.28; for TAACCGGCACACTCTCTTCTTG it is -0.762.
On the same count and under the same terms, as for TATGTATGCAGGGGTCTGCTGG, the figure is -1.19; as for TTTAGCCTCGCAGGACAGCATC, -1.65.

A further assay has as its target CDC23. The assay is described as above. To be noted: shRNA.
TTTATTAAAACAGACCAGCTTG: the sensor-assay potency score (higher = more potent) was -0.155.
Same read-out and setting: as for TAAGAATCAAACATCATTCTGG, the figure is 0.585; as for TATATTTGATGTAACACTGGGC, 0.351.
On the same count and under the same terms, as for TTTGTGCACAAGTTGAAGCTTC, the figure is -0.382; as for TAGTTGATTGAGTTTCTCGTAA, -0.361; as for TATAATCCTATCTCCTTGCTTG, 0.291.
Same read-out and setting: the figure for TAAATGCACAACACTTTTGTGC is -0.535; for TTGAGTGGAGAAACTCTGCGTG it is 0.52.
TCTATCAACTGCAACTCTGTGT gave a sensor-assay potency score (higher = more potent) of 0.16.
Note: reference of the scale not given here.
